Potency, activation and activity change, negative = inhibition data for 35 molecules are collected here from PubChem BioAssay (NCATS).

Experiment [1] has as its target Rap guanine nucleotide exchange factor 3 (Homo sapiens) (UniProt O95398). The experiment can be described thus: Confirmatory qHTS for antagonist of cAMP-regulated guanine nucleotide exchange factor 3 (EPAC1) (AID 1645880). Note: nearly all actives have a fitted effect of over 55% in size. Note: potency is the fitted concentration of half-maximal effect. In outline: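 Released BODIPY-GDP fluoresces less than Rap1-bound BODIPY-GDP; the signal is followed at 480/540 nm at 5-min intervals over 30 min, after 5 min at room temperature. Reactions contain 100 nM EPAC1, 250 nM RAP1B-BODIPY-GDP and 50 uM GDP; results are normalized to ATA and DMSO.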
(Quantitative high-throughput screening tests each substance at several concentrations.)

For experiment [2] the target is unchanged. Briefly: Confirmatory qHTS for agonist of cAMP-regulated guanine nucleotide exchange factor 3 (EPAC1) (AID 1645881).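 For activation: EPAC1 catalysed release of BODIPY-GDP from Rap1B seen as fluorescence loss; 100% = effect of cAMP agonist control.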 Note: nearly all actives have a fitted effect of over 75% in size. Note: potency is the fitted concentration of half-maximal effect.
Experiment [3] has as its target Rap guanine nucleotide exchange factor 4 (Homo sapiens) (UniProt Q8WZA2). Briefly: Confirmatory qHTS for agonist of cAMP-regulated guanine nucleotide exchange factor 4 (EPAC2) (AID 1645884). For activation: % is set by controls: 0 for no effect and ±100 for the full control effect.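 Note: nucleotide exchange releases bodipy-GDP from Rap1 and this lowers its fluorescence; nearly all actives have a fitted effect of over 65% in size.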 Note: potency is the fitted concentration of half-maximal effect.
The target is the same in experiment [4]. Briefly: Confirmatory qHTS for antagonist of cAMP-regulated guanine nucleotide exchange factor 4 (EPAC2) (AID 1645885). For activity change, negative = inhibition: % is set by controls: 0 for no effect and ±100 for the full control effect. Note: nearly all actives have a fitted effect of over 25% in size. Note: potency is the fitted concentration of half-maximal effect.
In experiment [5] the target is Rap guanine nucleotide exchange factor 3 (Homo sapiens) (UniProt O95398). The experiment can be described thus: Counterscreen qHTS for antagonist of cAMP-regulated guanine nucleotide exchange factor 3 (EPAC1) (AID 1645888). Note: % of control where 0% means no effect. In outline: (§1)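 Measured: fluorescence of BODIPY-GDP bound to Rap1B, which falls as exchange proceeds. Conditions include 50 uM competing GDP, 5 and 30 min reads, and a later cAMP challenge for antagonist detection.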

The target is the same in experiment [6]. Briefly: Counterscreen qHTS for agonist of cAMP-regulated guanine nucleotide exchange factor 3 (EPAC1) (AID 1645889). For activation: % of control where 0% means no effect. Note: nearly all actives have a fitted effect of over 40% in size. Note: potency is the fitted concentration of half-maximal effect. In outline: as §1
(Counterscreens check selectivity or assay interference.)

Structures are written as SMILES. Inconclusive results are not listed. A number with no mark means an inactive call. Activity calls are given as the source filed them. Calls come from the whole dose curve; as a rule, active = well fitted curve in the direction sought with a large enough effect; inconclusive = small, poorly fitted or top-dose-only effect, or another doubt; inactive = no such curve, though single readings can be large; an effect the other way counts as inactive or inconclusive.

Chain of Rap guanine nucleotide exchange factor 4 (Homo sapiens) (Q8WZA2 whole entry, looked up): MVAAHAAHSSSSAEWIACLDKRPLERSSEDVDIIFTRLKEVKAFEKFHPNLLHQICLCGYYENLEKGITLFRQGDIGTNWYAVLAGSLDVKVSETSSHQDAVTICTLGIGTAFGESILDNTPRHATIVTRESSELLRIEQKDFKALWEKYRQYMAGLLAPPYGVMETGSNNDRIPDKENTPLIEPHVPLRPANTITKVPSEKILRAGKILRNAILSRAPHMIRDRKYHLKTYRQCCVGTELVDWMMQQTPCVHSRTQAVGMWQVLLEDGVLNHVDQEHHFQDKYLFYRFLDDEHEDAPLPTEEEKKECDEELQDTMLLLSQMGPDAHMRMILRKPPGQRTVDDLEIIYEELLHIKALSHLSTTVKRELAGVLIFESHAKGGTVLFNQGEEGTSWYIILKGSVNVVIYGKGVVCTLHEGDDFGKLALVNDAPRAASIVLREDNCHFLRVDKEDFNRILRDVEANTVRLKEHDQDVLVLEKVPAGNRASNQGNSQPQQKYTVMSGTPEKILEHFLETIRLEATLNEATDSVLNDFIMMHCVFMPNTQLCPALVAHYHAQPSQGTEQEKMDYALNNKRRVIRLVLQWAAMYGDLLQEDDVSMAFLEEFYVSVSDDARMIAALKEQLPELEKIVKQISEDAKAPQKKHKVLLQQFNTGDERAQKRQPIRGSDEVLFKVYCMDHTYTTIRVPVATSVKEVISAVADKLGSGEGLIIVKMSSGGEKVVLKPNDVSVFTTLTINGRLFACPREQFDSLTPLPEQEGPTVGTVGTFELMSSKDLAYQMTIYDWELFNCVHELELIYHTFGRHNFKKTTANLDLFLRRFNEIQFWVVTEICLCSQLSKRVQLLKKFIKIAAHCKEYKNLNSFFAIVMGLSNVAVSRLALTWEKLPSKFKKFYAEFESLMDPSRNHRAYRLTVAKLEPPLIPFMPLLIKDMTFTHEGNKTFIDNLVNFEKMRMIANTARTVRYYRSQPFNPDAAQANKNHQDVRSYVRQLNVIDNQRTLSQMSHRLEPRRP
Chain of Rap guanine nucleotide exchange factor 3 (Homo sapiens) (O95398 whole entry, looked up): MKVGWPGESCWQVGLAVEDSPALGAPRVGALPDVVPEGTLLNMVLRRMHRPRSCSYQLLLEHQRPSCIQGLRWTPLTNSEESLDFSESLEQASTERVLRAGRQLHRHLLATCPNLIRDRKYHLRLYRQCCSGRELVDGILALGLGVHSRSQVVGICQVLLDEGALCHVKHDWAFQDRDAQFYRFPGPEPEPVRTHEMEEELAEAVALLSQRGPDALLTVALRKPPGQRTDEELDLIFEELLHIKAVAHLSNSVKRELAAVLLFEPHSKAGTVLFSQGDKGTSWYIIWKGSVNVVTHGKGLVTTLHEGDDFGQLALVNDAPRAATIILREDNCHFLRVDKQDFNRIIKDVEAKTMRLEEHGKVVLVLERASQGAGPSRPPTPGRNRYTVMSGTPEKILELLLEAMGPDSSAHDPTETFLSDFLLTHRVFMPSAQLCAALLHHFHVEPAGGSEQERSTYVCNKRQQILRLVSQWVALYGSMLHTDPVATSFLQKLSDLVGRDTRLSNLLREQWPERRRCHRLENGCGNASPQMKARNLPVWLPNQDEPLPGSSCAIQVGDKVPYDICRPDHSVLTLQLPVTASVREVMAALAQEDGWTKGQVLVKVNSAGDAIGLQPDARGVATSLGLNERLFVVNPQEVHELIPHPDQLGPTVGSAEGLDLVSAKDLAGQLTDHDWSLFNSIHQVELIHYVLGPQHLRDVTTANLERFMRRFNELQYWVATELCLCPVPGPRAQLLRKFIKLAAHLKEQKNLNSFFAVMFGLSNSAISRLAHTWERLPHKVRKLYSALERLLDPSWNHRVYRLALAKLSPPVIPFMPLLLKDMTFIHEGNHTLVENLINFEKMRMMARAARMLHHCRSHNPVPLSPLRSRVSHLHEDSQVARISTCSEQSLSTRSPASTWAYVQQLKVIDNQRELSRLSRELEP

For `c1ccc(-n2nnnc2-n2ccnc2)cc1`, the Potency result in experiment [1], in experiment [2], in experiment [3], in experiment [4], in experiment [5] and in experiment [6] was “inactive” throughout.
With `CCC(=O)OCCCNc1nc(-c2ccc(Cl)cc2)nc2ccccc12`, the Potency result in experiment [1], in experiment [2], in experiment [3], in experiment [4], in experiment [5] and in experiment [6] was “inactive” in each case.
Regarding `O=C(Cc1ccccc1)NCC(=O)N1CCC1`, the Potency entry in experiment [1], in experiment [2], in experiment [3], in experiment [4], in experiment [5] and in experiment [6] was “inactive” throughout.
Regarding `COc1ccc(CCNC(=O)c2c(C)nn(-c3ccc(F)cc3)c2-n2cccc2)cc1OC`, the Potency entry in experiment [1], in experiment [2], in experiment [3], in experiment [4], in experiment [5] and in experiment [6] was “inactive” throughout.
On to `Cc1cccc(C2c3[nH]c4ccccc4c3CCN2Cc2cccn2-c2ncccn2)c1` (stereo not given), for which the Potency result in experiment [1], in experiment [2] and in experiment [4] was “inactive” throughout. Moreover, the activation in experiment [3] was -1.28% [at 17.1 µM, percent relative to cAMP agonist control]; in experiment [6] it was 17.6% [at 30.8 µM]. Besides, in experiment [5], the activity change, negative = inhibition was -4.15% [at 30.8 µM].
As to `Cc1ccc(CN(C(=O)COc2cccc(Cl)c2)c2ccccn2)o1`, the Potency entry in experiment [1], in experiment [2], in experiment [3], in experiment [4], in experiment [5] and in experiment [6] was “inactive” each time.
Regarding `CN[C@@H](CO)C(=O)NC[C@H]1O[C@@H](n2cnc3c(N)ncnc32)[C@H](O)[C@@H]1O`, the Potency entry in experiment [1], in experiment [2], in experiment [3], in experiment [4], in experiment [5] and in experiment [6] was “inactive” in each case.
On to `Nc1nc(CSc2nnnn2-c2ccc(Cl)cc2)nc(N2CCOCC2)n1`, for which the Potency entry in experiment [1], in experiment [2] and in experiment [4] was “inactive” in each case. Also, the activation in experiment [3] is 5.65% [at 17.1 µM, percent relative to cAMP agonist control]; in experiment [6], 8.16% [at 30.8 µM]. Further, in experiment [5], the activity change, negative = inhibition was 9.77% [at 30.8 µM].
Consider `COCCNC(=O)CSc1nc2cc3c(cc2c(=O)n1CCCCCC(=O)NCc1ccc(OC)cc1)OCO3`, for which the Potency result in experiment [1], in experiment [2], in experiment [3], in experiment [4], in experiment [5] and in experiment [6] was “inactive” each time.
`COC(=O)C1(Cc2ccccc2)NC(c2ccc(F)cc2)C2C(=O)N(C)C(=O)C21` (stereo not given): the Potency result in experiment [1], in experiment [2] and in experiment [4] was “inactive” in each case. Further, the activation in experiment [3] is 1.04% [at 17.1 µM, percent relative to cAMP agonist control]; in experiment [6] it was 3.32% [at 30.8 µM]. Besides, in experiment [5], the activity change, negative = inhibition is 4.27% [at 30.8 µM].
Turning to `C=CCn1c(C)cc(C(=O)Cn2ncc(Cl)c(Cl)c2=O)c1C`, the Potency in experiment [1] is 37.9 µM (active). Further, the Potency result in experiment [2], in experiment [3], in experiment [4], in experiment [5] and in experiment [6] was “inactive” in each case.
For the molecule `Cc1ccc2nc(-c3ccccc3)c(Cc3ccccc3C(F)(F)F)n2c1`, the Potency entry in experiment [1], in experiment [2], in experiment [3], in experiment [4], in experiment [5] and in experiment [6] was “inactive” in each case.
As to `Cc1ccc(/C=C/C(=O)Nc2ccc(S(=O)(=O)Nc3cc(C)nc(C)n3)cc2)cc1`, the Potency result in experiment [1], in experiment [2], in experiment [3], in experiment [4], in experiment [5] and in experiment [6] was “inactive” each time.
Take `COc1ccc(CC(=O)Nc2nc(-c3cccnc3)cs2)cc1`: the Potency result in experiment [1], in experiment [2] and in experiment [4] was “inactive” in each case. Also, the activation in experiment [3] was 15.1% [at 17.1 µM, percent relative to cAMP agonist control]; in experiment [6], -9.76% [at 30.8 µM]. In experiment [5], the activity change, negative = inhibition is -4.63% [at 30.8 µM].
`CCOc1cc(/C=N/NC(=O)c2ccc3c(c2)OCCO3)cc(Br)c1O`: the Potency in experiment [1] was 30.1 µM (active). The Potency entry in experiment [2], in experiment [3], in experiment [4], in experiment [5] and in experiment [6] was “inactive” each time.
`CC1(C(=O)NS(=O)(=O)c2ccc3ccccc3c2)CCN1C(=O)C1(c2ccc(Cl)cc2)CCC1` (stereo not given): the Potency in experiment [1] is 37.9 µM (active). For the same molecule, the Potency result in experiment [2], in experiment [3], in experiment [4], in experiment [5] and in experiment [6] was “inactive” throughout.
Take `Oc1ccccc1-c1nc(NCc2ccccc2)c2ccccc2n1`: the Potency entry in experiment [1], in experiment [2], in experiment [3], in experiment [4], in experiment [5] and in experiment [6] was “inactive” each time.
On to `CC(/C=C1\SC(=S)N(NS(=O)(=O)c2ccccc2)C1=O)=C\c1ccccc1`, for which the Potency in experiment [1] is 22.4 µM (active). Also, the Potency result in experiment [2] and in experiment [4] was “inactive” throughout. Also, the activation was 7.93% [at 17.1 µM, percent relative to cAMP agonist control] in experiment [3] and 7.68% [at 30.8 µM] in experiment [6]. In addition, the activity change, negative = inhibition in experiment [5] was -10.4% [at 30.8 µM].
As for `Cc1ccc(S(=O)(=O)/N=C2/NC(=O)/C(=C/c3ccccc3)S2)cc1`, the Potency in experiment [1] is 42.6 µM (active). For the same molecule, the Potency entry in experiment [2], in experiment [3], in experiment [4], in experiment [5] and in experiment [6] was “inactive” in each case.
As to `COCCn1c(SCC(=O)c2ccccc2)nc2cc(C(=O)NC3CCCC3)ccc2c1=O`, the Potency result in experiment [1], in experiment [2], in experiment [3], in experiment [4], in experiment [5] and in experiment [6] was “inactive” throughout.
On to `CC(=O)NC(CCS(C)(=O)=O)C(=O)Nc1cccc(C)c1C` (stereo not given), for which the Potency entry in experiment [1], in experiment [2], in experiment [3], in experiment [4], in experiment [5] and in experiment [6] was “inactive” each time.
`N#CC(C(=O)NCc1ccco1)c1nc2ccccc2nc1N1CCOCC1` (stereo not given): the Potency result in experiment [1], in experiment [2] and in experiment [4] was “inactive” each time. Also, the activation in experiment [3] was 4.26% [at 17.1 µM, percent relative to cAMP agonist control]; in experiment [6], 19.4% [at 30.8 µM]. In experiment [5], the activity change, negative = inhibition is -11.6% [at 30.8 µM].
In the case of `COc1cc(OC)nc(Oc2cc(/C=N/O)ccc2OC)n1`, the Potency entry in experiment [1], in experiment [2] and in experiment [4] was “inactive” in each case. The activation in experiment [3] was -0.415% [at 17.1 µM, percent relative to cAMP agonist control]; in experiment [6], 1.61% [at 30.8 µM]. Further, the activity change, negative = inhibition in experiment [5] is -10.5% [at 30.8 µM].
As for `O=C(OCc1c(-c2ccccc2)ncc2ccccc12)c1ccco1`, the Potency result in experiment [1], in experiment [2], in experiment [3], in experiment [4], in experiment [5] and in experiment [6] was “inactive” throughout.
As for `O=C(NCC1CCCO1)c1ccc(C(=O)NCC2CCCO2)cc1` (stereo not given), the Potency result in experiment [1], in experiment [2] and in experiment [4] was “inactive” each time. The activation in experiment [3] was 5.86% [at 17.1 µM, percent relative to cAMP agonist control]; in experiment [6] it was -3.36% [at 30.8 µM]. Moreover, the activity change, negative = inhibition in experiment [5] is -1.36% [at 30.8 µM].
For the molecule `Cc1cc(C(=O)COC(=O)C2COc3ccccc3O2)c(C)n1CC1CCCO1` (stereo not given), the Potency result in experiment [1], in experiment [2], in experiment [3], in experiment [4], in experiment [5] and in experiment [6] was “inactive” each time.
With `C=CCc1cc(/C=C/c2nc(O)c([N+](=O)[O-])c(=O)[nH]2)cc(OC)c1O`, the Potency in experiment [1] is 33.8 µM (active). The Potency result in experiment [2], in experiment [3], in experiment [4], in experiment [5] and in experiment [6] was “inactive” throughout.
On to `CCOc1c(O)ccc(/C=C2\SC(=S)NC2=O)c1[N+](=O)[O-]`, for which the Potency in experiment [1] is 37.9 µM (active). Besides, the Potency entry in experiment [2], in experiment [3], in experiment [4], in experiment [5] and in experiment [6] was “inactive” in each case.
Regarding `Cc1ccc2c(c1)c(/C=C/c1cc[n+](C)cc1)c(C)n2C`, the Potency entry in experiment [1], in experiment [4] and in experiment [5] was “inactive” each time. In addition, the Potency was 100 µM (active) in experiment [2], 100 µM (active) in experiment [3] and 8.91 µM (active) in experiment [6].
Take `O=C(COC(=O)c1ccc2c(c1)OCO2)NC1CCS(=O)(=O)C1` (stereo not given): the Potency entry in experiment [1], in experiment [2], in experiment [3], in experiment [4], in experiment [5] and in experiment [6] was “inactive” each time.
`CCC(C)Sc1c(C(C)C)cnc2c1c(=O)n(C)c(=O)n2C` (stereo not given): the Potency entry in experiment [1], in experiment [2], in experiment [3], in experiment [4], in experiment [5] and in experiment [6] was “inactive” in each case.
With `CC(=O)NC(CCS(C)(=O)=O)C(=O)Nc1cc(C)on1` (stereo not given), the Potency entry in experiment [1], in experiment [2], in experiment [3], in experiment [4], in experiment [5] and in experiment [6] was “inactive” throughout.
For `CC(NC(=O)c1cc(S(=O)(=O)N2CCOCC2)ccc1N1CCCC1)c1ccc(Cl)c(Cl)c1` (stereo not given), the Potency result in experiment [1], in experiment [2], in experiment [3], in experiment [4], in experiment [5] and in experiment [6] was “inactive” in each case.
In the case of `Clc1c(Cl)c(Cl)c2n[nH]nc2c1Cl`, the Potency in experiment [1] was 75.7 µM (active); in experiment [4], 19 µM (active). Besides, the Potency entry in experiment [2], in experiment [3], in experiment [5] and in experiment [6] was “inactive” each time.
Take `CCCCC(CC)Cn1c(Oc2ccccc2)nc2c1c(=O)n(C)c(=O)n2C` (stereo not given): the Potency result in experiment [1], in experiment [2], in experiment [3], in experiment [4], in experiment [5] and in experiment [6] was “inactive” throughout.
